Compounds without any hit were thinned out: in the full panel of roughly 83,000, 20% have a hit.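 For each line, cells grew in 96-well plates with the test compound present at a single concentration for 48 hours.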 Unmarked numbers belong to inactive results. Activity calls are given as the source filed them. The calls were made as follows: active = growth percent below 10; inactive = the rest.

This test relates to OVCAR-4 ovarian. The experiment in a line: NCI-60 one-dose screen, 48 h (100 = growth as untreated, 0 = no growth, -100 = all killed). The following applies: 10 µM unless noted.
Regarding `Nc1ccc(N2CCOCC2)cc1`, the growth was 92.8%.

With `COc1cccc(/C=C\C(=O)c2ccccc2)c1`, the growth is 47.4%.

For the molecule `NS(=O)(=O)c1ccc(-n2ncc3c(=O)[nH]c(CN4CCN(c5cc6c(cc5F)c(=O)c(C(=O)O)cn6C5CC5)CC4)nc32)cc1`, the growth is 104%.

As to `COc1cc(C2CC(=O)Nc3c2c(C)nn3-c2nc3ccccc3[nH]2)cc(OC)c1OC` (stereo unspecified), the growth was 107%.

Regarding `CN1CCCCC1CCN1c2ccccc2Sc2ccc(Br)cc21` (stereo unspecified), the growth was 59.4%.

Regarding `Cc1ccc(C2CC3c4ccccc4C2C2CCCCN32)cc1` (stereo unspecified), the growth is 82.6%.

With `CCOC(=O)CC(C)=N`, the growth is 100%.

With `COc1ccc(CN(c2ccc(C)cc2)C2OC(=O)c3ccccc32)cc1OC` (stereo unspecified), the growth was 103%.

For the molecule `c1c2c(cc3c1OCO3)Cc1cc3c(cc1Cc1cc4c(cc1C2)OCO4)OCO3`, the growth was 98.3%.

Take `CCCCCCCCCCCCS(=O)CC(C)O` (stereo unspecified): the growth is 101%.

Regarding `CC1(C)CC(C(=O)OCCCCCCCCCCC[P+](c2ccccc2)(c2ccccc2)c2ccccc2)C(C)(C)N1O` (stereo unspecified), the growth was -31.5% (active).

In the case of `COc1ccc(/C(=C/c2ccc3ccccc3c2)c2nn[nH]n2)cc1OC`, the growth is 62.7%.

As to `Cc1cccc(NC(=O)c2sc3nc4c(cc3c2N)C(=O)CCC4)c1`, the growth is 40.1%.

As for `O=[N+]([O-])c1cccc(C2CC(c3ccccc3)=Nc3ccccc3S2)c1` (stereo unspecified), the growth was 81.7%.

Regarding `CCOC(=O)/C=C/c1ccc(C(=O)OCC)[nH]1`, the growth was 108%.

Take `CS(CCCCN=C=S)=NC(=O)c1c(F)c(F)c(F)c(F)c1F` (stereo unspecified): the growth is 74.4%.
